# Assay results taken from publication PMC8384837, “Expanding the binding specificity for RNA recognition by a PUF domain”.
# Where a chain is given by its changes, count along the chain named.
# Tests used:
# Assay in all cases: yeast three-hybrid, YBZ-1, SC-Leu-His + 0.5 mM 3-AT, 4 days
# Conditions in all cases: tags: N-Gal4 AD-HA kept; label: inside an RPR1-promoter hybrid RNA with tandem MS2 sites; ssRNA
# [1] = target: PUM1 PUF domain R7-SRR (Homo sapiens, UniProt Q14671 828-1176, N1080R;E1083R)
# Summary of the method: (§1)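 The interaction score is the log change in how often each variant appears, from input to selection. Frequencies came from PCR-amplified, Illumina-sequenced repeat regions of Pumilio-1 PUF domain libraries grown in strain YBZ-1 (LexA–MS2 coat fusion, HIS3 reporter) alongside matching RNA elements. Input plates were SC-Leu and selection plates were SC-Leu-His + 0.5 mM 3-AT, each for four days, and the log2 calculation used a pseudocount of 1 where a variant was absent.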
# [2] = target: PUM1 PUF domain R1-YLR (Homo sapiens, UniProt Q14671 828-1176, S863Y;R864L;Q867R)
# Summary of the method: as §1
# [3] = target: PUM1 PUF domain R1-VRR (Homo sapiens, UniProt Q14671 828-1176, S863V;Q867R)
# Summary of the method: as §1
# [4] = target: PUM1 PUF domain R2-QWL (Homo sapiens, UniProt Q14671 828-1176, N899Q;Y900W;Q903L)
# Summary of the method: as §1
# [5] = target: PUM1 PUF domain R2-RKV (Homo sapiens, UniProt Q14671 828-1176, N899R;Y900K;Q903V)
# Summary of the method: as §1
# [6] = target: PUM1 PUF domain R1-RCC (Homo sapiens, UniProt Q14671 828-1176, S863R;R864C;Q867C)
# Summary of the method: as §1
# [7] = target: PUM1 PUF domain R5-RFK (Homo sapiens, UniProt Q14671 828-1176, C1007R;R1008F;Q1011K)
# Summary of the method: as §1
# [8] = target: T1, PUM1 PUF domain R6-AWG (Homo sapiens, UniProt Q14671 828-1176, N1043A;Y1044W;Q1047G)
# T1 sequence: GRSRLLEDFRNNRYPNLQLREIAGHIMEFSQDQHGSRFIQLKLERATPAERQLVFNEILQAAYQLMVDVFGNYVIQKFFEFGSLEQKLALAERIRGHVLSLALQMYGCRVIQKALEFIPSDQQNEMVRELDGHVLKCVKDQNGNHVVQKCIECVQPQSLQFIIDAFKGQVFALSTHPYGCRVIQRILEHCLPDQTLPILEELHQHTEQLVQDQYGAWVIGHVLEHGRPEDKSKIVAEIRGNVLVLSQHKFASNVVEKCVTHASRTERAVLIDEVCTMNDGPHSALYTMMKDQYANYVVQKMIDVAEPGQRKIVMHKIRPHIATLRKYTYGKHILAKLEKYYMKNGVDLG
# Summary of the method: as §1
# [9] = target: T2, PUM1 PUF domain R6-CFN (Homo sapiens, UniProt Q14671 828-1176, N1043C;Y1044F;Q1047N)
# T2 sequence: T1 sequence with A216C, W217F, G220N
# Summary of the method: as §1
# [10] = target: PUM1 PUF domain R8-LHR (Homo sapiens, UniProt Q14671 828-1176, N1122L;Y1123H;Q1126R)
# Summary of the method: as §1
# [11] = target: PUM1 PUF domain R5-CHM (Homo sapiens, UniProt Q14671 828-1176, R1008H;Q1011M)
# Summary of the method: as §1
# [12] = target: PUM1 PUF domain R8-KFC (Homo sapiens, UniProt Q14671 828-1176, N1122K;Y1123F;Q1126C)
# Summary of the method: as §1
# [13] = target: PUM1 PUF domain R4-NNL (Homo sapiens, UniProt Q14671 828-1176, H972N;Q975L)
# Summary of the method: as §1
# [14] = target: T3, PUM1 PUF domain R6-CWC (Homo sapiens, UniProt Q14671 828-1176, N1043C;Y1044W;Q1047C)
# T3 sequence: T1 sequence with A216C, G220C
# Summary of the method: as §1
# [15] = target: PUM1 PUF domain R8-CFR (Homo sapiens, UniProt Q14671 828-1176, N1122C;Y1123F;Q1126R)
# Summary of the method: as §1
# [16] = target: PUM1 PUF domain R7-KHS (Homo sapiens, UniProt Q14671 828-1176, S1079K;N1080H;E1083S)
# Summary of the method: as §1
# [17] = target: PUM1 PUF domain R8-RYD (Homo sapiens, UniProt Q14671 828-1176, N1122R;Q1126D)
# Summary of the method: as §1
# [18] = target: PUM1 PUF domain R8-DYC (Homo sapiens, UniProt Q14671 828-1176, N1122D;Q1126C)
# Summary of the method: as §1
# [19] = target: PUM1 PUF domain R7-ERK (Homo sapiens, UniProt Q14671 828-1176, S1079E;N1080R;E1083K)
# Summary of the method: as §1
# [20] = target: PUM1 PUF domain R3-RTC (Homo sapiens, UniProt Q14671 828-1176, C935R;R936T;Q939C)
# Summary of the method: as §1
sequence,measurement,setting,value
GGCUAGAACUAGUGGAUCCCCCGGCGCCCGGCGGCUCGAGCCCGGGUAAGUUUAAAUAGUCUGCAUGCCGCCGGGCGCCAUGCCUGCAGGUCGACUCUAGAAAACAUG,binding signal,[1],2.68 log2 enrichment (interaction score)
GGCUAGAACUAGUGGAUCCCCCGGCGCCCGGCGGCUCGAGCCCGGGUAAGUGUAAAUCGUCUGCAUGCCGCCGGGCGCCAUGCCUGCAGGUCGACUCUAGAAAACAUG,binding signal,[2],3.95 log2 enrichment (interaction score)
same,binding signal,[3],2.85 log2 enrichment (interaction score)
GGCUAGAACUAGUGGAUCCCCCGGCGCCCGGCGGCUCGAGCCCGGGUAAGUGUAAAAAGUCUGCAUGCCGCCGGGCGCCAUGCCUGCAGGUCGACUCUAGAAAACAUG,binding signal,[4],5.92 log2 enrichment (interaction score)
same,binding signal,[5],3.51 log2 enrichment (interaction score)
GGCUAGAACUAGUGGAUCCCCCGGCGCCCGGCGGCUCGAGCCCGGGUAAGUGUAAAUGGUCUGCAUGCCGCCGGGCGCCAUGCCUGCAGGUCGACUCUAGAAAACAUG,binding signal,[2],2.04 log2 enrichment (interaction score)
same,binding signal,[6],2.4 log2 enrichment (interaction score)
GGCUAGAACUAGUGGAUCCCCCGGCGCCCGGCGGCUCGAGCCCGGGUAAGUGUCAAUAGUCUGCAUGCCGCCGGGCGCCAUGCCUGCAGGUCGACUCUAGAAAACAUG,binding signal,[7],5.3 log2 enrichment (interaction score)
GGCUAGAACUAGUGGAUCCCCCGGCGCCCGGCGGCUCGAGCCCGGGUAAGUGAAAAUAGUCUGCAUGCCGCCGGGCGCCAUGCCUGCAGGUCGACUCUAGAAAACAUG,binding signal,[8],2.57 log2 enrichment (interaction score)
same,binding signal,[9],5.35 log2 enrichment (interaction score)
GGCUAGAACUAGUGGAUCCCCCGGCGCCCGGCGGCUCGAGCCCGGGUAAGUGUAAAGAGUCUGCAUGCCGCCGGGCGCCAUGCCUGCAGGUCGACUCUAGAAAACAUG,binding signal,[5],4.57 log2 enrichment (interaction score)
GGCUAGAACUAGUGGAUCCCCCGGCGCCCGGCGGCUCGAGCCCGGGUAAGUGUAAAUAGUCUGCAUGCCGCCGGGCGCCAUGCCUGCAGGUCGACUCUAGAAAACAUG,binding signal,[10],2.47 log2 enrichment (interaction score)
same,binding signal,[7],4.34 log2 enrichment (interaction score)
same,binding signal,[11],2.96 log2 enrichment (interaction score)
same,binding signal,[12],2.49 log2 enrichment (interaction score)
same,binding signal,[13],3.79 log2 enrichment (interaction score)
same,binding signal,[14],3 log2 enrichment (interaction score)
same,binding signal,[15],4.47 log2 enrichment (interaction score)
GGCUAGAACUAGUGGAUCCCCCGGCGCCCGGCGGCUCGAGCCCGGGUAAGUAUAAAUAGUCUGCAUGCCGCCGGGCGCCAUGCCUGCAGGUCGACUCUAGAAAACAUG,binding signal,[16],2.08 log2 enrichment (interaction score)
GGCUAGAACUAGUGGAUCCCCCGGCGCCCGGCGGCUCGAGCCCGGGUAAGCGUAAAUAGUCUGCAUGCCGCCGGGCGCCAUGCCUGCAGGUCGACUCUAGAAAACAUG,binding signal,[17],4.23 log2 enrichment (interaction score)
same,binding signal,[10],4.05 log2 enrichment (interaction score)
same,binding signal,[18],4.43 log2 enrichment (interaction score)
same,binding signal,[12],6.35 log2 enrichment (interaction score)
same,binding signal,[15],4.3 log2 enrichment (interaction score)
GGCUAGAACUAGUGGAUCCCCCGGCGCCCGGCGGCUCGAGCCCGGGUAAGUGUAAAUUGUCUGCAUGCCGCCGGGCGCCAUGCCUGCAGGUCGACUCUAGAAAACAUG,binding signal,[2],5.29 log2 enrichment (interaction score)
same,binding signal,[6],2.58 log2 enrichment (interaction score)
same,binding signal,[3],1.88 log2 enrichment (interaction score)
GGCUAGAACUAGUGGAUCCCCCGGCGCCCGGCGGCUCGAGCCCGGGUAAGUCUAAAUAGUCUGCAUGCCGCCGGGCGCCAUGCCUGCAGGUCGACUCUAGAAAACAUG,binding signal,[1],2.92 log2 enrichment (interaction score)
same,binding signal,[19],5.87 log2 enrichment (interaction score)
same,binding signal,[16],3.33 log2 enrichment (interaction score)
GGCUAGAACUAGUGGAUCCCCCGGCGCCCGGCGGCUCGAGCCCGGGUAAGUGUAAUUAGUCUGCAUGCCGCCGGGCGCCAUGCCUGCAGGUCGACUCUAGAAAACAUG,binding signal,[20],3.59 log2 enrichment (interaction score)
GGCUAGAACUAGUGGAUCCCCCGGCGCCCGGCGGCUCGAGCCCGGGUAAGUGUUAAUAGUCUGCAUGCCGCCGGGCGCCAUGCCUGCAGGUCGACUCUAGAAAACAUG,binding signal,[7],5.38 log2 enrichment (interaction score)
GGCUAGAACUAGUGGAUCCCCCGGCGCCCGGCGGCUCGAGCCCGGGUAAGUGUAUAUAGUCUGCAUGCCGCCGGGCGCCAUGCCUGCAGGUCGACUCUAGAAAACAUG,binding signal,[13],3 log2 enrichment (interaction score)
GGCUAGAACUAGUGGAUCCCCCGGCGCCCGGCGGCUCGAGCCCGGGUAAGGGUAAAUAGUCUGCAUGCCGCCGGGCGCCAUGCCUGCAGGUCGACUCUAGAAAACAUG,binding signal,[12],2.66 log2 enrichment (interaction score)
